# Source: PubChem BioAssay AID651871 (Sanford-Burnham Center for Chemical Genomics, 2012)
# System: HL-1
# Assay: protection of cardiomyocytes from stress damage, SAR follow-up, cell-based, panel, H9c2 and HL-1, ATP luminescence, set 2 (AID 651871);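 further: cells exposed to stressor for 2 h before ATP readout; reference of the scale not given here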
# Settings: H9c2/HL-1 cardiomyocytes, 2-deoxyglucose stress, with 2-deoxyglucose, run 11, at 19.8 µM (top of the series)
smiles,measurement,value
COc1ccc2c(c1OC)C(=O)N1c3ccccc3C(=O)N(Cc3cccc(Cl)c3Cl)C21 (stereo unspecified),activity (protection/inhibition),40%
